Records with an inconclusive call do not appear. A call without a number means that no potency is given here. Activity calls are given as the source filed them. Calls follow the shape of the dose curve; as a rule, active = well fitted cell-killing curve with a large enough effect; inconclusive = small, poorly fitted or top-dose-only effect, or effect the other way; inactive = flat fitted curve, though single readings scatter.

The test system of this assay is Tov112D. Kind of assay: Primary qHTS to identify gynecologic anti-cancer compounds using libraries of approved drugs and bioactive compounds (AID 1345084). Also: nearly all actives have a fitted effect of over 55% in size. Particulars: Gynecologic cancer cell panel viability, ATPlite luminescence, 48 h; series mostly up to 57.5 µM. The procedure, abridged:
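Cytotoxicity screen measuring ATP content by luciferase luminescence. Each compound is applied at five concentrations for 48 h at 37 C with 5% CO2.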
In the case of `Nc1ccc(N)c([N+](=O)[O-])c1`, the Potency entry was “inactive”.
With `CC(C)n1cnc2c(Nc3cccc(Cl)c3)nc(NCCO)nc21`, the Potency result was “inactive”.
Take `COc1ccc(-c2c(C)c(C(=O)NN3CCCCC3)nn2-c2ccc(Cl)cc2Cl)cc1`: the Potency entry is “inactive”.
In the case of `O=C(CC1NCCC[C@H]1O)Cn1cnc2cc(Br)c(Cl)cc2c1=O` (some centres not stated), the Potency entry was “inactive”.
Same read-out and setting: the same measure for `Cc1c(C(=O)NCCCO)cnn1-c1nc(-c2cccc(C(F)(F)F)c2)cs1`: “inactive”; for `COc1cccc(NC[C@@H](O)Cn2c3ccc(Br)cc3c3cc(Br)ccc32)c1`: “inactive”; for `C[C@@H](O[C@H]1OCCN(Cc2n[nH]nc2CN(C)C)[C@H]1c1ccc(F)cc1)c1cc(C(F)(F)F)cc(C(F)(F)F)c1`: “inactive”.
Still for that read-out and setting: under `CC[C@H](C)[C@H]1O[C@]2(CC[C@@H]1C)C[C@@H]1C[C@@H](C/C=C(\C)[C@@H](O[C@H]3C[C@H](OC)[C@@H](O[C@H]4C[C@H](OC)[C@@H](O)[C@H](C)O4)[C@H](C)O3)[C@@H](C)/C=C/C=C3\CO[C@@H]4[C@H](O)C(C)=C[C@@H](C(=O)O1)[C@]34O)O2` stands “inactive”.
As for `CCC(=O)Nc1cccc(Oc2nc(Nc3ccc(N4CCN(C)CC4)cc3OC)ncc2Cl)c1`, the Potency result is “inactive”.
On to `COc1cc2nc(-c3cc(F)ccc3O)nc(N[C@@H]3CNC[C@H]3C(C)(C)O)c2cc1OC`, for which the Potency entry is “inactive”.
Turning to `Cc1cc(CN)cc(C)c1NC(=O)c1ccc(-c2cc(Cl)ccc2Cl)o1`, the Potency entry was “inactive”.
For `c1ccc(-c2cnc(Nc3ccc(OCCN4CCCC4)cc3)s2)cc1`, the Potency result is “inactive”.
Still for that read-out and setting: under `C=C1C(=O)O[C@@H]2/C=C(/C)CC3C=C(C[C@H](OC(=O)/C(C)=C\C)[C@@H]12)C(=O)O3` (some centres not stated) stands “inactive”; under `CC1(C)SC2C(NC(=O)[C@H](NC(=O)N3CCNC3=O)c3ccccc3)C(=O)N2C1C(=O)O` (some centres not stated), “inactive”; under `CC1(C)SC2C(NC(=O)[C@H](C(=O)O)c3ccsc3)C(=O)N2C1C(=O)O` (some centres not stated), “inactive”.
As for `COc1ccc(-c2nc(-c3cc(C(F)(F)F)cc(C(F)(F)F)c3)n(Cc3ccc(C(N)=O)cc3)c2-c2ccc(OC)cc2)cc1`, the Potency result was “inactive”.
Turning to `Fc1ccccc1CNCc1ccc(-c2ccnc3[nH]ccc23)cc1`, the Potency entry is “inactive”.
In the case of `CCCCc1nc(C)c(CC(=S)N(C)C)c(=O)n1Cc1ccc(-c2ccccc2-c2nn[nH]n2)cc1`, the Potency entry is “inactive”.
Regarding `CO[C@@H]1[C@@H](O[C@H]2O[C@@H](C)[C@H](O[C@@H]3C[C@](C)(O)[C@H](O)[C@@H](C)O3)[C@@H](N(C)C)[C@@H]2O)[C@@H](CC=O)C[C@@H](C)[C@@H](O[C@H]2CC[C@H](N(C)C)[C@H](C)O2)/C=C/C=C/C[C@@H](C)OC(=O)C[C@H]1O`, the Potency entry was “inactive”.
Still for that read-out and setting: the same measure for `CNc1nc(-c2ccc3c(N)n[nH]c3c2)cc(N2CC(C(=O)NC3CCCCC3)CCC2C)n1` (configuration not stated): “inactive”; for `CNc1cc(OC)c(C(=O)N[C@@H]2CCN(Cc3ccccc3)[C@@H]2C)cc1Cl`: “inactive”; for `CN([C@H]1c2cc(OCCCC(F)(F)F)ccc2OC(C)(C)[C@@H]1O)S(C)(=O)=O`: “inactive”.
As to `CCOC(=O)CCC(=O)O[C@H]1[C@H](O[C@@H]2[C@@H](C)[C@H](O[C@H]3C[C@@](C)(OC)[C@@H](O)[C@H](C)O3)[C@@H](C)C(=O)O[C@H](CC)[C@@](C)(O)[C@H](O)[C@@H](C)C(=O)[C@H](C)CC2(C)O)O[C@H](C)C[C@@H]1N(C)C` (some centres not stated), the Potency entry was “inactive”.
Turning to `C=C1C(=O)O[C@@H]2C[C@@H](C)[C@]34C[C@]5(C(=O)O[C@H]6CC(C)=C([C@H](C)CCCO)[C@H](OC(=O)C(C)CC)[C@H]65)[C@@H](C(C)=C3C[C@@H]12)[C@H]4OC(C)=O` (some centres not stated), the Potency result was “inactive”.
With `CC(=O)Nc1ccc(C(=O)Nc2ccccc2N)cc1`, the Potency entry was “inactive”.
With `C[C@H](NC(=O)C(C)(C)Oc1ccc(C(F)(F)F)cn1)[C@@H](Cc1ccc(Cl)cc1)c1cccc(C#N)c1`, the Potency entry is “inactive”.
For `CN(C)CC(=O)Nc1ccc2[nH]c(=O)c3ccccc3c2c1`, the Potency entry is “inactive”.
Take `CC(CCC1(O)OC2CC3C4CC=C5CC(O[C@@H]6O[C@H](CO)[C@@H](O[C@@H]7O[C@H](CO)[C@@H](O)[C@H](O)[C@H]7O)[C@H](O)[C@H]6O[C@@H]6O[C@@H](C)[C@H](O)[C@@H](O)[C@H]6O)CCC5(C)C4CCC3(C)C2C1C)CO[C@@H]1O[C@H](CO)[C@@H](O)[C@H](O)[C@H]1O` (some centres not stated): the activity change, negative = cytotoxicity is 7.99% [at 11.6 µM] (inactive).
Regarding `C[C@@H](CN1CCC(n2c(=O)[nH]c3cc(Cl)ccc32)CC1)NC(=O)c1ccc2ccccc2c1`, the Potency entry is “inactive”.
In the case of `CC(C)c1ccc(NC(=O)C(c2ccccc2)N(C)C(=O)Cc2c[nH]c3ccccc23)cc1` (configuration not stated), the Potency entry is “inactive”.
As to `CCCCC(=O)N(Cc1ccc(-c2ccccc2-c2nn[nH]n2)cc1)C(C(=O)O)C(C)C` (configuration not stated), the Potency result is “inactive”.
In the case of `CCCCc1nc(Cl)c(CO)n1Cc1ccc(-c2ccccc2-c2nnn[nH]2)cc1`, the Potency entry was “inactive”.
For `COc1ccc2c(c1)CN(C(=O)CCN1CCC(Cc3ccccc3)CC1)CCS2`, the Potency entry is “inactive”.
`C=C1C(=O)O[C@@H]2[C@H]1[C@H](O)C[C@]1(C)[C@@H](O)CC=C(C)[C@@H]21`: the Potency entry was “inactive”.
Consider `CCNC(=O)[C@@H]1CCCN1C(=O)[C@H](CCCN=C(N)N)NC(=O)[C@H](CC(C)C)NC(=O)[C@@H](CC(C)C)NC(=O)[C@H](Cc1ccc(O)cc1)NC(=O)[C@H](CO)NC(=O)[C@H](Cc1c[nH]c2ccccc12)NC(=O)[C@H](Cc1cnc[nH]1)NC(=O)[C@@H]1CCC(=O)N1`, for which the Potency entry is “inactive”.
Still for that read-out and setting: the same measure for `COc1ccc(C2(CNC(=O)[C@](C)(Cc3c[nH]c4ccccc34)NC(=O)Nc3ccc([N+](=O)[O-])cc3)CCCCC2)nc1`: “inactive”; for `C=C(C(=O)O)C1CC2=C(C)C(=O)CC2C(C)CC1O` (configuration not stated): “inactive”.

Values taken from PubChem BioAssay (NCATS).
